Measurements as given in the supplement of paper PMC12494721.
Counter-ions that a name gives are not always drawn.

Legend:
Settings in all cases: incubation time: 27 h, anaerobic, 37 °C;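 for the amine columns active = adjusted P below 0.05 in both replicates with a change the same way and a mean fold change under 0.8 or over 1.25; inactive = the rest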
[1] = test system: Clostridium sporogenes DSM 1664; test: growth (OD595) fold change vs plate DMSO controls (fold change (ratio)); higher = more growth
How it was run: (§1)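 Shaken 96-well cultures in mGAM, grown anaerobically for 27 h at 37 °C, were read at 595 nm. OD came from blank-subtracted readings, corrected for background with 20 µM compound solutions in water and scaled by a calibration factor of 5. Growth is the fold change versus the plate's median DMSO control. Values average 2 biological replicates, and any fold change above 1.5 is NA.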

Escherichia coli IAI1 [2] = test: as above
How it was run: as §1

[3] = test system: Klebsiella aerogenes DSM 30053; test: as above
How it was run: as §1

[4] = test system: Ruminococcus gnavus DSM 108212; test: as above
How it was run: as §1

[5] = test system: Klebsiella aerogenes DSM 30053; test: fold change of Histamine concentration vs plate DMSO controls (fold change (ratio)); higher = more amine produced, active = hit call of the paper (significant change in both replicates, either direction)
How it was run: (§2)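 Amine values are fold changes relative to DMSO-only wells on the same plate. They derive from 27 h, 37 °C anaerobic mGAM cultures of four gut bacterial strains in 80 µL wells, dosed at 20 µM final, or 50 µM final for sweeteners. Extraction of the whole culture, LC–triple-quadrupole MS in dynamic MRM mode, external calibration curves and within-batch drift correction were used, with 2 biological replicates averaged.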

[6] = test system: Clostridium sporogenes DSM 1664; test: fold change of Tryptamine concentration vs plate DMSO controls (fold change (ratio)); higher = more amine produced, active = hit call of the paper (significant change in both replicates, either direction)
How it was run: as §2

[7] = test system: Ruminococcus gnavus DSM 108212; test: as above
How it was run: as §2

Escherichia coli IAI1 [8] = test: fold change of Putrescine concentration vs plate DMSO controls (fold change (ratio)); higher = more amine produced, active = hit call of the paper (significant change in both replicates, either direction)
How it was run: as §2

[9] = test system: Klebsiella aerogenes DSM 30053; test: as above
How it was run: as §2

Escherichia coli IAI1 [10] = test: fold change of Cadaverine concentration vs plate DMSO controls (fold change (ratio)); higher = more amine produced, active = hit call of the paper (significant change in both replicates, either direction)
How it was run: as §2

[11] = test system: Klebsiella aerogenes DSM 30053; test: as above
How it was run: as §2

[12] = test system: Ruminococcus gnavus DSM 108212; test: fold change of 2-Phenylethylamine concentration vs plate DMSO controls (fold change (ratio)); higher = more amine produced, active = hit call of the paper (significant change in both replicates, either direction)
How it was run: as §2

Structure (SMILES) | growth [1] | growth (Escherichia coli IAI1 [2]) | growth [3] | growth [4] | fold change of Histamine concentration [5] | fold change of Tryptamine concentration [6] | fold change of Tryptamine concentration [7] | fold change of Putrescine concentration (Escherichia coli IAI1 [8]) | fold change of Putrescine concentration [9] | fold change of Cadaverine concentration (Escherichia coli IAI1 [10]) | fold change of Cadaverine concentration [11] | fold change of 2-Phenylethylamine concentration [12]
COc1c(N2CCNC(C)C2)c(F)cc2c(=O)c(C(=O)O)cn(C3CC3)c12 (stereo not given) [Gatifloxacin] (20 µM) | 0.0115 | 0.0496 | 0.235 | 0.0125 | 0.285 (active) | 0.0452 (active) | 0.226 (active) | 0.888 (inactive) | 1.02 (inactive) | 0.264 (active) | 0.97 (inactive) | 0.226 (active)
c1ccc2c(c1)-c1cccc3c1c-2cc1ccccc13 [Benzo[b]fluoranthene] (20 µM) | 1.08 | 0.997 | 1.04 | 1 | 0.993 (inactive) | 1.03 (inactive) | 1.02 (inactive) | 1 (inactive) | 1.02 (inactive) | 1.03 (inactive) | 1.01 (inactive) | 1.04 (inactive)
Cn1nnnc1SCC1=C(C(=O)O)N2C(=O)[C@@H](NC(=O)[C@H](O)c3ccccc3)[C@H]2SC1 [Cefamandole sodium salt] (20 µM) | 0 | 0.0343 | 1.08 | 0.971 | 1.04 (inactive) | 0.0204 (active) | 0.141 (active) | 0.968 (inactive) | 1.02 (inactive) | 2.1 (active) | 1.06 (inactive) | 0.118 (active)
CCCc1nc(C)c2c(=O)nc(-c3cc(S(=O)(=O)N4CCN(CC)CC4)ccc3OCC)[nH]n12 [Vardenafil] (20 µM) | 1.15 | 0.975 | 1.01 | 1.27 | 1.03 (inactive) | 0.992 (inactive) | 1.05 (inactive) | 1.01 (inactive) | 1.01 (inactive) | 1.02 (inactive) | 1.01 (inactive) | 1.07 (inactive)
O=c1[nH]c(=O)n([C@H]2C[C@H](O)[C@@H](CO)O2)cc1I [Idoxuridine] (20 µM) | 0.856 | 1.02 | 1.04 | 0.871 | 1.03 (inactive) | 1.25 (active) | 1.05 (inactive) | 1.18 (inactive) | 1.02 (inactive) | 0.982 (inactive) | 1 (inactive) | 1.08 (inactive)
CC(C)(C)NC(=O)[C@@H]1CN(Cc2cccnc2)CCN1C[C@@H](O)C[C@@H](Cc1ccccc1)C(=O)N[C@H]1c2ccccc2C[C@H]1O [Indinavir sulfate] (20 µM) | 1.29 | 1.01 | 1.04 | 0.985 | 0.966 (inactive) | 1.04 (inactive) | 1.05 (inactive) | 1.02 (inactive) | 1.03 (inactive) | 1.05 (inactive) | 1 (inactive) | 1.02 (inactive)
CCOC(=O)C(C)(C)Oc1ccc(Cl)cc1 [Clofibrate] (20 µM) | 1.24 | 1.23 | 1.03 | 0.977 | 1.07 (inactive) | 1.04 (inactive) | 1 (inactive) | 1.18 (inactive) | 1.03 (inactive) | 0.919 (inactive) | 0.996 (inactive) | 0.97 (inactive)
CCN(CC)CCOC(=O)C(c1ccccc1)C1CCCCC1 (stereo not given) [Drofenine hydrochloride] (20 µM) | 0.967 | 0.977 | 1 | 0.939 | 1.03 (inactive) | 0.99 (inactive) | 0.866 (inactive) | 1.06 (inactive) | 1.01 (inactive) | 1.04 (inactive) | 0.992 (inactive) | 0.921 (inactive)
CCCc1nn(C)c2c(=O)[nH]c(-c3cc(S(=O)(=O)N4CCN(C)CC4)ccc3OCC)nc12 [Sildenafil] (20 µM) | 1.23 | 1.01 | 1.02 | 1.14 | 0.993 (inactive) | 1.06 (inactive) | 1.15 (inactive) | 0.921 (inactive) | 0.98 (inactive) | 0.87 (inactive) | 1.04 (inactive) | 1.24 (inactive)
C[C@@H](CN1CC(=O)NC(=O)C1)N1CC(=O)NC(=O)C1 [Dexrazoxane hydrochloride] (20 µM) | 1.26 | 1.01 | 1.05 | 0.949 | 1.01 (inactive) | 0.997 (inactive) | 1.03 (inactive) | 0.979 (inactive) | 1.02 (inactive) | 0.988 (inactive) | 1.01 (inactive) | 1.02 (inactive)
